According to PubChem BioAssay (NCI):
About 83,000 compounds went through this panel and 20% of them were active in at least one assay; those are over-represented in the sample as a whole.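 Assay: single dose, 48 h. Readout: percent growth (0 = no net growth; negative = cell death). Active: <10.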 A number with no mark means an inactive call. The source made the active and inactive calls.

Legend:
Assay in all cases: NCI-60 one-dose screen, 48 h (100 = growth as untreated, 0 = no growth, -100 = all killed)
Settings in all cases: 10 µM
[1] = system: HCT-15 colon
[2] = system: HT29 colon
[3] = system: SNB-75 CNS
[4] = system: SNB-19 CNS
[5] = system: U251 CNS
[6] = system: PC-3 prostate
[7] = system: SK-MEL-5 melanoma
[8] = system: UACC-62 melanoma
[9] = system: SK-MEL-28 melanoma
[10] = system: LOX IMVI melanoma

| Compound | growth [1] | growth [2] | growth [3] | growth [4] | growth [5] | growth [6] | growth [7] | growth [8] | growth [9] | growth [10] |
| --- | --- | --- | --- | --- | --- | --- | --- | --- | --- | --- |
| Cc1cccc(NC(=O)CSc2nc3ccc(F)cc3c(=O)n2-c2ccc(Cl)cc2)c1C | 70.5% | 76.3% | -20.7% (active) | 7.05% (active) | 48.8% | 68.9% | 88.2% | 80.8% | 74.3% |  |
| CC(=O)Nc1ccc(-n2cnc3cc(-c4ccc(NS(C)(=O)=O)cc4)ccc32)cc1 | 32.4% | 34.2% | 35.6% | 61.1% | 59.8% | 62.8% | 69.5% | 54.7% | 85.3% |  |
| CN1C(=O)/C(=C/c2ccc3ncsc3c2)NC1=NC12CC3CC(CC(O)(C3)C1)C2 | -7.12% (active) | 3.87% (active) | 25.9% | 16.3% | 16.4% | 16.8% | -90.7% (active) | -7.72% (active) | -18.4% (active) |  |
| N#C/C(=C\c1ccc(N(c2ccccc2)c2ccccc2)cc1)C(N)=O | 65.1% | 30.5% | 95.4% | 77% | 32.5% | 61% | 31.2% | -47.3% (active) | 104% |  |
| COc1ccc(N(C)c2cc(C#N)nc3ccccc23)cc1N | 0.224% (active) | -22.1% (active) | 15.3% | 12.2% | 9.78% (active) | 30.3% | -47.7% (active) | 23.5% | 56.3% |  |
| CN1CCN(c2ccc(Nc3nc(NCCCNC(=O)c4ccc(Cl)cc4)c4sccc4n3)cc2)CC1 | 26.8% | 35.4% | 99.5% | 104% | 44.6% | 61.6% | 72.4% | 86% | 89.1% |  |
| CCCCSc1nc(Nc2ccc(/C(C)=N/NC(N)=S)cc2)c(C#N)c(-c2ccccc2)n1 | 38.4% | 61.2% | 96.8% | 50% | 18.8% | 28.9% | 54.9% | 64.5% | 66.3% |  |
| O=C1CCC(N2Cc3cc(CC(=O)Nc4ccc(N5CCCCC5)cc4)ccc3C2=O)C(=O)N1 (configuration not stated) | 7.29% (active) | 77.4% | 55.7% | 49.2% | 88.6% | 26.7% | 38.8% | 78.1% | 76.4% |  |
| Cc1ccc2nc(COc3ccc(C(=O)NNC(=S)NCCc4ccccc4)cc3)[nH]c2c1 | 100% | 112% | 120% | -16.6% (active) | 24% | 81.4% | 89% | 49.9% | 92.9% |  |
| Nc1nnc(-c2c[nH]c3ncccc23)c(-c2c[nH]c3ccc(Br)cc23)n1 | 56.5% | 45.1% | 28.2% | 40.8% | 37.5% | 56.9% | -33.5% (active) | 33.8% | 54% |  |
| CCCn1c(=O)c2[nH]c(-c3ccc(OCc4nc5ccc(C(F)(F)F)cc5[nH]4)cc3)nc2n(CCC)c1=O | 23.1% | 62% | 84.6% | 71.5% | 37.6% | 33.2% | 37.1% | 6.48% (active) | 58.4% |  |
| O=C1Nc2cc(-c3ccc(NC(=O)c4cccc([N+](=O)[O-])c4)cc3)ccc2/C1=C/c1ccc[nH]1 | 55.3% | 102% | 223% | 94.5% | 99.3% | 66.2% | 104% | 63.7% | 97.1% |  |
| Cc1cc2nc3c4ccccc4n(CCO)c3nc2cc1C | 71.2% | 98.1% | 73.6% | 87.7% | 64.7% | 57.3% | 81.6% | 73.8% | 91% |  |
| COc1ccc(NC(=O)Nc2ccc(OCC(=O)N=Nc3c(O)[nH]c4ccc([N+](=O)[O-])cc34)cc2)cc1 | 106% | 95.2% | 72.4% | 40.4% | 25% | 81.9% | 96% | 104% | 115% |  |
| Nc1nc2c(F)c(F)c(F)c(F)c2s1 | 102% | 104% | 83.1% | 99.8% | 96.5% | 104% | 95.7% | 96.6% | 109% |  |
| COc1cc(Cn2c(C(F)(F)F)cc3c(Cl)ncnc32)ccn1 | -48.3% (active) | 69.7% | -60.9% (active) | -8.63% (active) | 12.7% | 29.3% | -20.4% (active) | 0.529% (active) | 27.9% |  |
| COc1ccc(-c2cc(-c3cc(C(=O)c4ccccc4)n4ccc(C)cc34)nc(N)c2C#N)cc1 | 78% | 75% | 91.5% | 45.1% | 45.4% | 63.5% | 67.7% |  | 87.6% | 51.3% |
| Cc1ccc(C(C)C)cc1NC(=O)c1ccccc1O | 35% | 103% | 46.4% | 37.2% | 41% | 33.4% | -45.5% (active) |  | 31.1% | 40.1% |
| C=C1CC[C@H](C(=C)C)[C@H]2C=C(C)C(=O)C3=C(C(=O)[C@@](C)(O)C3)[C@H]12 | -80.8% (active) | -37.6% (active) | -71% (active) | -90.9% (active) | -95.9% (active) | -73.2% (active) | -90.4% (active) |  | -89.2% (active) | -75.9% (active) |
| O=C(N=Nc1c(O)[nH]c2ccc(Br)cc12)c1ccc2nc(-c3ccccc3)[nH]c2c1 | 63.2% | -41.1% (active) | -46.7% (active) | -47.8% (active) | -95.2% (active) | -84.5% (active) | -58.9% (active) |  | -98.4% (active) |  |
| O=C1c2ccccc2C(=O)c2c1c(C(=O)c1ccc(Cl)cc1)n1c2ccc2c3ccccc3ccc21 | 103% | 109% | 86.7% | 96.1% | 110% | 94.8% |  | 96.9% | 108% | 90.2% |

| Compound | growth [1] | growth [2] | growth [3] | growth [4] | growth [5] | growth [6] | growth [7] | growth [8] | growth [9] | growth [10] |
| --- | --- | --- | --- | --- | --- | --- | --- | --- | --- | --- |
| CC(=O)Nc1ccc(-c2cn(-c3cccc(C(=O)Nc4ccc(F)c(C(F)(F)F)c4)c3)nn2)cn1 | 20.7% | 6.65% (active) | 119% | 43.8% | -47.8% (active) | 43.1% | 86.1% | 55.9% | 60.3% |  |
| Clc1ccc2c(N/N=C/c3c[nH]c4ccc(Br)cc34)ccnc2c1 | -80.3% (active) | -3.08% (active) | -91.1% (active) | -85.6% (active) | -25.6% (active) | -52.9% (active) | -100% (active) |  | -98.5% (active) | -77.7% (active) |
| NS(=O)(=O)c1ccc(N=Nc2c(O)n(CC(=O)Nc3ccccc3Br)c3ccccc23)cc1 | 38.2% | 9.73% (active) | 77% | 50.1% | 25.1% | 39.7% | 14.7% |  | 24.9% |  |
| COc1cc(C2CC(c3ccc(C)cc3)=Nc3c(N)nc(N)nc3N2)ccc1Oc1nc(Nc2ccc(F)cc2)nc(N(C)C)n1 (configuration not stated) | 14.9% | 9.46% (active) | 104% | 66.7% | 52.2% | 45.6% | -100% (active) |  | 88.3% | -77.8% (active) |
| C=CCn1c(SCC(=O)Nc2ccc(C(=O)/C=C/c3ccccc3)cc2)nnc1-c1c[nH]c2ccccc12 | -57.2% (active) | -31.5% (active) | 82.3% | 54.1% | -52.5% (active) | 39.4% |  | 47% | 68.5% | -100% (active) |
| CC(=C(c1ccc(OCCCN(C)C)cc1)c1ccc(OCCCN(C)C)cc1)c1ccccc1 | -92.1% (active) | -78.4% (active) | -77.5% (active) | -98.1% (active) | -86.1% (active) | -74.2% (active) | -100% (active) |  | -99.3% (active) | -100% (active) |
| Cc1ccc(-c2cc(-c3cc4ccccc4nc3Cl)[nH]c(=O)n2)cc1 | -39.8% (active) | -15.9% (active) | -17.2% (active) | 3.61% (active) | -23.5% (active) | 20.7% | 18.1% |  | 43.3% | -82.4% (active) |
| S=c1nc(-c2ccccc2)cc(-c2cc3ccccc3nc2Cl)[nH]1 | 49.7% | 67.6% | 23.4% | 81.2% | 83.2% | 60.1% | 32.1% |  | 65.2% | 44.9% |
| c1ccc(C(=C(c2ccc(OCCN3CCCCC3)cc2)c2ccc(OCCN3CCCCC3)cc2)C2CCCC2)cc1 | 34.6% | -96.2% (active) | -24.5% (active) | -96.8% (active) | -96.4% (active) | -37.1% (active) | -100% (active) |  | -75.6% (active) | -100% (active) |
| C/C(=C\CC/C=C(\C)CC/C=C(\C)CC[C@@H](O)C(C)(C)O)CC/C=C(\C)CC[C@@H](O)C(C)(C)O | 21.1% | -67% (active) | 70.2% | 61.4% | 33.2% | 7.84% (active) | -16.3% (active) |  | 38% | 28.7% |
| COc1ccc(/C(C)=N/N=C2C(=O)N(C)c3ccc(Br)cc32)cc1S(N)(=O)=O | 75.1% | 101% | 6.59% (active) | 34.7% | 51.7% | 73.7% | 88.2% |  | 90.3% | 74.6% |
| O=C(Nc1ccc(OCC(=O)c2ccccc2)cc1)Nc1ccc(Cl)c(C(F)(F)F)c1 | 17.8% | 29.3% | 3.5% (active) | 15.7% | 25.8% | 6.92% (active) | -61.2% (active) |  | 4.82% (active) | -24.4% (active) |
| CC(=O)c1cc(C(=O)N2c3ccccc3Sc3ccccc32)n2ccc(C)cc12 | 10.5% | 32.7% | 83.1% | 49.8% | 36.1% | 28.3% | -36.3% (active) |  | 48.7% | -40% (active) |
| COc1ccc([C@H]2C(C(=O)c3ccc(Cl)cc3)C3(N[C@@H]2c2ccccc2)C(=O)Nc2ccc(Cl)cc23)cc1 (some centres not stated) | -23% (active) | -50.8% (active) | 35.8% | 16% | -33.9% (active) | 18.1% |  | -63.1% (active) | 4.54% (active) | -100% (active) |
| COc1ccc(/C=C/C(=O)c2ccc(NC(=O)CN3C(=O)NC(C)(c4ccccc4)C3=O)cc2)cc1 (configuration not stated) | 75.7% | 67.6% | 96.8% | 91.8% | 67.7% | 61.4% | 60.1% |  | 93.8% | 56.5% |
| O=C(CSc1nnc(-c2c[nH]c3ccccc23)n1-c1ccccc1)Nc1ccc(C(=O)/C=C/c2ccc(Br)cc2)cc1 | 68.1% | 86.6% | 86.6% | 77% | 81.6% | 66% | 90.5% |  | 94% | 81.6% |
| CN1CCN(c2ccc(C(=O)/C=C/c3cc(C(F)(F)F)ccc3Cl)cc2)CC1 | -86.4% (active) | 0.637% (active) | 42.9% | -99.2% (active) | -74.5% (active) | -40.3% (active) | -90.6% (active) |  | -97.6% (active) | -100% (active) |
| CCNCCCn1c2c(c3cc(OC)c(OC)cc3c1=O)C(=O)c1cc3c(nc1-2)OCO3 | -83% (active) | 26.1% | 56.5% | 24.9% | 21.7% | 43.7% | 22.5% |  | 71% | -97.9% (active) |
| C/C(=N\N=C\c1ccc(N(C)C)cc1)c1ccc2c(c1)Nc1ccccc1S2 | 22% | 52.5% | 69.6% | 63.1% | 29.4% | 54% | 36.1% |  | 85.7% | 55% |
| CC(=C(c1ccc(OCCN2CCCCCC2)cc1)c1ccc(OCCN2CCCCCC2)cc1)c1ccc(Cl)cc1 | -76% (active) | -94.8% (active) | -97.2% (active) | -99.2% (active) | -100% (active) | -83.3% (active) | -100% (active) |  | -98.5% (active) | -100% (active) |
